The values that follow come from paper PMC5540273 (PLoS ONE, 2017).
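Also: KINOMEscan kinase panel screen.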

The test system of this experiment is T1, ASK1.
T1 construct: gene MAP3K5
The note with it: concentration: 1 μM,replicates: in singlicate; n = 1.
`OCCn1cc(-c2cnc3nnn(Cc4ccc5ncccc5c4)c3n2)cn1`: the “%Inh” value came out at 19%. In the case of `CCN1CCN(CCCC(=O)Nc2n[nH]c3nc(-c4ccc(O)cc4)c(Br)cc23)CC1` [SB-731579], the “%Inh” value stood at 0%.

Regarding `C[C@@H]1CNc2c(sc3ccc4nc(-c5ccncc5)ccc4c23)C(=O)N1`, the “%Inh” value was determined as 90%. For the molecule `COc1cccc(CNC(=O)NC2CCN(c3ccnc(Nc4cc(OC)c(OC)c(OC)c4)n3)C2)c1` (stereo not shown) [GSK1379765], the “%Inh” value was determined as 7%. Consider `CCn1c(-c2nonc2N)nc2cncc(CNC3CCNCC3)c21.Cl` [SB-747651], for which the “%Inh” value is recorded as 9%. On to `O=C(NCC1CC1)c1ccc(-c2cc(C(=O)NC3CC3)ccc2F)cc1` [GW810445], for which the “%Inh” value is reported as 19%. `COc1cccc(OC)c1C(=O)Nc1cccc(-c2nn3ccccc3c2-c2ccnc(Nc3cccc(F)c3)n2)c1` [GSK361065]: the “%Inh” value is 22%.

Consider `Cn1cc(-c2cccc3c(N)c(C(N)=O)nnc23)cn1`, for which the “%Inh” value is 1%.

For `CC(C)S(=O)(=O)N1CCN(Cc2ccc3c(c2)nc(NC(=O)c2ccsc2)n3C[C@H](O)c2ccccc2)CC1` [GW635815], the “%Inh” value is on record as 17%. To `Cc1ccc(CC(=O)N2CCc3cc(-c4cn(C)c5ncnc(N)c45)ccc32)cc1` [GSK2634758] belongs 3%; to `CCn1c(-c2nonc2N)nc2cncc(Br)c21` [SB-738004], 13%; to `O=C(Nc1ccccc1)c1cccc(Oc2ccc3nccn3n2)c1`, 0%.

With `COC(=O)Nc1nc2cc(Oc3ccc(NC(=O)Nc4cc(C(F)(F)F)ccc4Cl)cc3)ccc2[nH]1.Cl` [GW697465], the “%Inh” value came to 11%. The same measure for `O=C1NCCc2[nH]c(-c3ccncc3)cc21`: 40%. For the molecule `CNC(=O)c1ccccc1Nc1nc(Nc2cccc(CS(C)(=O)=O)c2)ncc1C.O=CO` [GSK1520489], the “%Inh” value is listed as 0%.

On to `O=C(Nc1cccc(Oc2ccc3nccn3n2)c1)Nc1cccc(C(F)(F)F)c1`, for which the “%Inh” value is 0%. As for `COc1ccc(Nc2nccc(N3CCC(NC(=O)c4cccc(C#N)c4)C3)n2)cc1` (stereo not shown) [GSK1379730], the “%Inh” value is 0%. On to `COc1cc2nccc(Nc3ccc(Oc4ccccc4)cc3)c2cc1OC.Cl` [GI261656], for which the “%Inh” value was 0%. With `C[C@@H](Oc1cc(-n2cnc3ccc(-c4ccncc4)cc32)sc1C(N)=O)c1ccccc1Cl` [GSK483724], the “%Inh” value is given as 10%. To `CC(=O)Nc1ccc(-c2cc3ncnc(SCC(=O)O)c3s2)cc1` belongs 0%. On to `NC(=O)c1ccc(-c2cc3ncnc(SCC(=O)O)c3s2)cc1`, for which the “%Inh” value was found to be 0%. `COc1cc(Nc2nccc(N3CCC(NC(=O)c4cccc(C#N)c4)C3)n2)cc(OC)c1OC` (stereo not shown) [GSK1379751]: the “%Inh” value was 0%.

As to `Cn1ccc2ncnc(Oc3ccc(NC(=O)Nc4cc(C(C)(C)C)on4)c(Cl)c3)c21`, the “%Inh” value turned out to be 11%. To `Cn1ccc2ncnc(Oc3ccc(NC(=O)Nc4cccc(C(F)(F)F)c4)c(F)c3)c21` belongs 5%. In the case of `CC(=O)Nc1nc2cnc(Nc3cc(NC(=O)c4cccc(CC(C)(C)C#N)c4)ccc3C)nc2s1`, the “%Inh” value amounted to 7%. `c1ccc(Oc2ccc(Nc3ccnc4ccc(-c5ccccn5)cc34)cc2)cc1` [GW407034]: the “%Inh” value came to 4%. As for `COC(=O)c1cccc(NC(=O)NC2CCN(c3ccnc(Nc4cc(OC)c(OC)c(OC)c4)n3)C2)c1` (stereo not shown) [GSK1379767], the “%Inh” value is on record as 0%. Consider `Cc1cccc(-c2nc(Nc3ccncc3)c3sccc3n2)n1` [GW869641], for which the “%Inh” value was determined as 25%. For the molecule `CC(=O)c1c(-c2ccncc2)[nH]c(-c2ccncc2)c1C` [GW493036], the “%Inh” value worked out at 17%. To `Cc1nnc(-c2ccc3occ(-c4ccc(S(C)=O)cc4)c3n2)o1` (stereo not shown) belongs 0%; to `Cc1ccc2c(-c3ccnc(Nc4ccc(C(F)(F)F)cc4)n3)cnn2n1` [GW819776], 0%. Regarding `Cn1ccc2ncnc(Oc3ccc(NC(=O)Nc4cncc(C(F)(F)F)c4)c(Cl)c3)c21`, the “%Inh” value worked out at 0%.

For the molecule `Cl.Nc1n[nH]c2cc(-c3ccccn3)ccc12` [GSK2189892], the “%Inh” value was 0%. In the case of `C[C@@H](Oc1cc(-n2cnc3cc(-c4cnn(C)c4)ccc32)sc1C(N)=O)c1ccccc1Cl` [GSK580432], the “%Inh” value stood at 0%. As to `CN1CCN(CCCNc2nccc(-c3c(-c4ccc(F)cc4)nn4cc(C(N)=O)ccc34)n2)CC1` [GW622475], the “%Inh” value came to 0%.

With `O=C(Nc1n[nH]c2cc(-c3ccco3)ccc12)C1CC1` [SB-737447], the “%Inh” value worked out at 0%. With `NC(=O)Nc1sc(-c2ccc(F)cc2)cc1C(N)=O` [GW789449], the “%Inh” value is 26%.
